Assay [1] in a line: P. berghei load reduction in hepatocytes – cell-based, HepG2, luciferase luminescence, HepG2 viability, primary screen (AID 624349; in the data active = parasite load remaining mostly below about 12%, no sharp cut-off; inactive = mostly above about 10%;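 also: 100% = mean of DMSO negative control wells on the same plate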). The note with it: P. berghei liver stage in HepG2, luciferase luminescence, concentration not given here; parasite load remaining: stronger effect = lower value; viability: measured here: HepG2 viability without parasites.
The nature of assay [2]: signal quenchers or enhancers, Cy5 substrate/SSB – biochemical, NIH Clinical Collection, E. coli SSB, artefact control for HCV NS3 helicase inhibitor project (AID 743268). Particulars: Cy5-oligo bound E. coli SSB, fluorescence interference.
Assay [3] concerns Hepatitis C virus NS3 helicase. In words: blockers of NS3h binding to DNA – biochemical, fluorescence polarization, NIH Clinical Collection, primary screen (AID 743270). The note with it: NS3 helicase binding to Cy5-dT15 DNA, stronger effect = higher value, concentration not given here.
Assay [4] has as its target Single-stranded DNA-binding protein (Escherichia coli (strain K12)) (UniProt P0AGE0). Briefly: SSB-ssDNA binding inhibitors – biochemical, fluorescence polarization, NIH Clinical Collection, counter-screen for HCV NS3 helicase inhibitor project (AID 743271; in the data active = inhibition above about 28%). Particulars: E. coli SSB-DNA binding, stronger effect = higher value, concentration not given here.
Assay [5] can be described thus: compounds distorting NS3 helicase fluorescence signal – biochemical, NIH Clinical Collection, artefact control for HCV NS3 helicase inhibitor project (AID 743272).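 Also: HCV NS3 helicase with a Cy5 labelled single stranded DNA probe.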 Particulars: fluorescence interference counterscreen, HCV NS3 helicase assay; stronger effect = lower value.
Assay [6] can be described thus: Wnt pathway potentiators raising nuclear beta-catenin – imaging, WNT3A-conditioned medium, mouse C2C12, NPC library, primary screen (AID 1117326; in the data active = nuclear beta-catenin stimulation mostly above about 4.2%, no sharp cut-off; inactive = mostly below about 10%). The note with it: stronger effect = higher value.
Assay [7] in a line: stimulators of insulin release from INS-1E, primary screen, cell-based, 5 mM glucose, NPC library (AID 1117329;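 active = compound raises insulin release from rat beta cells at 5 mM glucose, no numeric limit stated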). Particulars: rat INS-1E insulin secretion, at 10 µM, stronger effect = higher value.
The nature of assay [8]: growth inhibition of GSK3B-pretreated HCT116 cells – cell-based, CellTiter-Glo, 0.2 to 20 µM (AID 1117336;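 active = compounds lowering colon cancer cell viability after pretreatment blocking the GSK3B kinase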). Particulars: HCT116 viability after GSK3B inhibitor, at 20 µM, stronger effect = higher value.
A short description of assay [9]: inhibition of endothelial tube formation, primary screen, imaging, VEGF stimulated, CD31 staining, tube area, NPC library (AID 1117340;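 active = compound that reduces growth-factor-driven endothelial tube area in a mixed cell culture, no cutoff stated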). The note with it: VEGF-stimulated ADSC/ECFC co-culture, at 10 µM, stronger effect = higher value.
Assay [10] can be described thus: GLP1 release stimulators, primary, NCI-H716, NPC library (AID 1117341;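 active = compound raises GLP1 secretion from the human gut endocrine cells, with no numeric limit stated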). Particulars: NCI-H716 cells, at 10 µM, stronger effect = higher value.
The nature of assay [11]: HCT116 colon cancer cell growth inhibition, primary screen, CellTiter-Glo luminescence, NPC library (AID 1117342;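 active = compounds that lower survival of HCT116 colon cancer cells in the luminescence readout, no numeric limit stated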). Particulars: at 20 µM (top of the series).
A short description of assay [12]: reduced SW480 viability measured with CellTiter-Glo, NPC library, primary (AID 1117343;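 active = compounds that lower viability of the colon cancer cells in the luminescence readout, with no numeric limit stated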). Particulars: CellTiter-Glo luminescence; at 20 µM (top of the series).
The nature of assay [13]: NPC library primary testing for decreased DLD-1 cell viability via CellTiter-Glo (AID 1117346;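 active = compounds that lower survival of DLD-1 colon cancer cells in the luminescence readout, no cutoff given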). Particulars: DLD-1 viability, CellTiter-Glo luminescence; at 20 µM (top of the series).
In assay [14] the target is 6-phosphogluconate dehydrogenase, decarboxylating (Homo sapiens) (UniProt P52209). Briefly: inhibition of human phosphogluconate dehydrogenase – biochemical, recombinant enzyme, NADPH absorbance, primary screen (AID 1159550;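 active = at least 20% inhibition of 6-phosphogluconate dehydrogenase activity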). Particulars: recombinant 6PGD, NADPH absorbance 341 nm; at 10 µM; stronger effect = higher value.
Sequence of 6-phosphogluconate dehydrogenase, decarboxylating (Homo sapiens) (P52209 whole entry, looked up): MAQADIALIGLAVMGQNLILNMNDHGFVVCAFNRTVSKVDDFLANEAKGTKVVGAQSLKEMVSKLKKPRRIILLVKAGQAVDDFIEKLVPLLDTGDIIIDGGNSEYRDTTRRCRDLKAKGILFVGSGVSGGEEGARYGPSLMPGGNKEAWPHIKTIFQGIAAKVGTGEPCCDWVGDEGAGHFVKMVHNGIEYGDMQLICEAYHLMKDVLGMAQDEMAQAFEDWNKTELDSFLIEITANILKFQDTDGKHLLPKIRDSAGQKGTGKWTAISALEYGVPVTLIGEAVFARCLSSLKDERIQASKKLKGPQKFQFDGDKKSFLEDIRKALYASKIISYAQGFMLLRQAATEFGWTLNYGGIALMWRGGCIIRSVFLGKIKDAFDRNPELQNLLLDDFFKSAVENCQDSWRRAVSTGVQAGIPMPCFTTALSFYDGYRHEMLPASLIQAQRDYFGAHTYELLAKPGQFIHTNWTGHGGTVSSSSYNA
Assay [15] in a line: viability loss with induced miR-34 in A549 – imaging, A549 dox-inducible miR-34, nuclei and caspase counts, primary screen (AID 1347080;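 active = compounds whose cell count with miR-34 switched on is under 0.7 times the count with it off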). The note with it: A549 miR-34 inducible, Hoechst nuclei count, 48 h.
A short description of assay [16]: MELAS cybrid and Rieske KO viability enhancers – cell-based, MELAS cybrids, Rieske KO mouse fibroblasts, CellTiter-Glo, primary screen (AID 1508586;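 active = mean z-score across replicates of 1.96 or higher in either the MELAS or the Rieske mutant cell line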;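 also: z relative to plate mean and SD of compound and empty wells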). The note with it: low glucose.
The target of assay [17] is Mitogen-activated protein kinase 7 (Homo sapiens) (UniProt Q13164). Briefly: Gal4-ERK5 driven luciferase induction – cell-based, HTS, primary screen (AID 1508626;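 active = luciferase signal above three times the same-plate solvent-only control wells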;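 also: luciferase driven by Gal4-ERK5 fusion binding five Gal4 sites before minimal TATA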). Particulars: HeLa Gal4-ERK5 transactivation, 18 h, at 5 µM, stronger effect = higher value.
Sequence of Mitogen-activated protein kinase 7 (Homo sapiens) (Q13164 whole entry, looked up, the tested form may be a part): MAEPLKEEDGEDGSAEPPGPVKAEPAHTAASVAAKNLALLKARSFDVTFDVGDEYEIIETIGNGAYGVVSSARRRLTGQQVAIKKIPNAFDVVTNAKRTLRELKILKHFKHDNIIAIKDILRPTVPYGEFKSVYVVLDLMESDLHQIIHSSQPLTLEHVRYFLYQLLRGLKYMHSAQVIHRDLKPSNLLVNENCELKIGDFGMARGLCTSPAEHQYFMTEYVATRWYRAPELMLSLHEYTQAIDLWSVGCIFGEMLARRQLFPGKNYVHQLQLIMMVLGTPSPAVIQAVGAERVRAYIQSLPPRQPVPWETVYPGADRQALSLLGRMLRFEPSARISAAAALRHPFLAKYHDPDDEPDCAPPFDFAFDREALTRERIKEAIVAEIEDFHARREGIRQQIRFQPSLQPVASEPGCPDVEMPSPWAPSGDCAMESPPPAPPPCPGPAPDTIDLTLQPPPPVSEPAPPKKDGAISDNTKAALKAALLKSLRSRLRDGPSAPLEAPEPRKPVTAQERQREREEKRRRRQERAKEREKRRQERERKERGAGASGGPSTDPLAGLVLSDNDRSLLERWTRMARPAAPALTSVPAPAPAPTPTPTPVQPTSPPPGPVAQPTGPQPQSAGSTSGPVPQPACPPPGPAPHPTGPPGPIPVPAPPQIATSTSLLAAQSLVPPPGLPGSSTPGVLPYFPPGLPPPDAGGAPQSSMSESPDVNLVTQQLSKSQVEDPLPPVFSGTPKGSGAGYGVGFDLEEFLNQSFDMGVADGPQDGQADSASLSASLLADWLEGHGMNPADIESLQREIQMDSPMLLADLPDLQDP
The next assay deals with F380Y. Briefly: BK channel mutant inhibitors and activators – cell-based, U2OS BacMam, thallium flux, beta subunits, selectivity assay, profiling panel (AID 1259406;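 active = thallium flux through the channel raised or lowered by more than 3 SD from vehicle-only wells, actives on both sides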;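 also: initial slope of Thallos dye fluorescence rise after thallium is added; log ratio against the mean of 0.3% DMSO vehicle wells on the same plate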). Particulars: U2OS BacMam BK variants, at 30 µM.
Assay [18] is described as follows: EMT-state selective cytotoxicity in co-culture – imaging, PC-3E GFP, TEM4-18 mCherry, primary screen (AID 1345086;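 active = compounds killing one labelled cell type while sparing the other, by normalised counts and ratio limits, not self-fluorescent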;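 as to all read-outs here: cells exposed to compound for 72 h before imaging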;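 as to red/green cell ratio (normalised): normalised mesenchymal count divided by normalised epithelial count so high means epithelial killing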). Particulars: PC-3E GFP / TEM4-18 mCherry co-culture, imaging cell counts, at 1 µM; for red/green cell ratio (normalised): actives lie on both sides, counts scaled to control wells, 1 = unselective.
The target in assay [19] is NAD(+) hydrolase SARM1 (Homo sapiens) (UniProt Q6SZW1). In words: blocking NAD cleavage by SARM1 SAM-TIR – cell lysate, NAD-Glo luminescence (AID 1508614;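 active = compound whose remaining NAD level is above about 45 nM, limit read from the data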;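 also: higher remaining NAD means stronger inhibition of SARM1 NADase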). The note with it: SAM-TIR HEK293T lysate NADase, at 1 µM, stronger effect = higher value.
Sequence of NAD(+) hydrolase SARM1 (Homo sapiens) (Q6SZW1 whole entry, looked up): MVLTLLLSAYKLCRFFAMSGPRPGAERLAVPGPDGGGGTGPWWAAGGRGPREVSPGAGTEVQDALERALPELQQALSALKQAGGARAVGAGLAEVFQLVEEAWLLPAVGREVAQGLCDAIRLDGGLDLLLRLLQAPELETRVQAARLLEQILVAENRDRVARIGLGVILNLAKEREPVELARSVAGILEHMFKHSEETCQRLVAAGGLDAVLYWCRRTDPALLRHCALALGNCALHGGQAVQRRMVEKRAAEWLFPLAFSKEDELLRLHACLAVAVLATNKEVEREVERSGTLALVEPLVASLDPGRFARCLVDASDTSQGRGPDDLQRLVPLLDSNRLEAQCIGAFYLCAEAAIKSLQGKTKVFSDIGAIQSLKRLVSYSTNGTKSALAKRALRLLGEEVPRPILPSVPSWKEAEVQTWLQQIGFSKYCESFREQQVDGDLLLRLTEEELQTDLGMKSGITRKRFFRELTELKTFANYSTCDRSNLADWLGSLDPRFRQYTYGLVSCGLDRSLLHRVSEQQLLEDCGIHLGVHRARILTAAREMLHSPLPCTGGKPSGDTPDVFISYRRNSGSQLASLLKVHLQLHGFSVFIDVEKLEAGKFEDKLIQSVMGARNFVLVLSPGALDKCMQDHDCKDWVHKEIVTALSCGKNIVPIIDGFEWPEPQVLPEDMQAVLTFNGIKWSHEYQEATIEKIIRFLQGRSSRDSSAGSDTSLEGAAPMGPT
The mark [20] stands for this setting: MELAS cybrid survival, CellTiter-Glo 48 h, stronger effect = higher value.
The mark [21] stands for this setting: Rieske KO mouse fibroblast survival, CellTiter-Glo 72 h.
Where [22] appears, read: measured here: epithelial PC-3E GFP cell survival.
Setting [23] is: measured here: mesenchymal TEM4-18 mCherry cell survival.

“And” between values parts separate entries of the source, which are not always exact repeats. Equal values may be shown once. The source made the active and inactive calls. Unless noted, no rule for the calls is given here.

Turning to `Cc1onc(-c2ccccc2)c1-c1ccc(S(N)(=O)=O)cc1`, the parasite load remaining in [1] is 163% (inactive) and 88.9% (inactive). Also, the viability in assay [1] is 90.7% and 71.3%. Also, the fluorescence ratio in assay [2] is 1 (inactive); in [5], 0.93 (inactive). In addition, the inhibition was -1.19% (inactive) in assay [3], -2.41% (inactive) in [4] and -1.63% (inactive) in [14]. In addition, the nuclear beta-catenin stimulation is 1.5% (inactive) in assay [6] (at 10 µM) and 1.6% in assay [6] (stimulation, at 2 µM). Besides, the insulin secretion stimulation in [7] was -0.9% (inactive). The viability decrease in assay [8] is -37.3% (inactive). In [9], the tube area decrease is 32.7% (inactive). Moreover, the GLP1 secretion stimulation in assay [10] is 4.8% (inactive). Also, the inhibition of viability in assay [11] was 33.5% (inactive). For the same compound, the viability decrease (inhibition) in assay [12] is 54% (active); in [13] it was 32.5% (inactive). Besides, the fold change was 0.904 (inactive) and 0.903 (inactive) in assay [15] (stronger effect = lower value, cell number ratio, induced over uninduced); 1.68 and 0.72 in assay [15] (measured here: relative caspase fold change +Dox/-Dox). Moreover, the cell count was 8880 and 8040 in assay [15] (measured here: total cells with miR-34 induction, stronger effect = lower value); 9820 and 8900 in assay [15] (measured here: total cells without miR-34 induction). In addition, the z-score is -0.154 (inactive) and 0.659 (inactive) in [16] (setting [20]); -0.131 and 0.628 in assay [16] (setting [21]). The luciferase signal in assay [17] is 64 AU (inactive). In the assay with F380Y, the log fold change Tl+ flux is 0.0649 (inactive).

For `CN[C@@H]1[C@H](O)[C@H](NC)[C@H]2O[C@@]3(O)C(=O)C[C@@H](C)O[C@H]3O[C@@H]2[C@H]1O`, the fluorescence ratio in [2] is 1.06 (inactive); in [5] it was 1.01 (inactive). For the same compound, the inhibition in assay [3] is -5% (inactive); in [4], -4.29% (inactive); in [14], -6.86% (inactive). Besides, the nuclear beta-catenin stimulation in assay [6] (at 10 µM) was 0.2% (inactive); in assay [6] (stimulation, at 2 µM) it was 3.5%. In assay [7], the insulin secretion stimulation was -0.2% (inactive). In addition, the viability decrease in [8] was 12.5% (inactive). In addition, the tube area decrease in assay [9] is -8.4% (inactive). For the same compound, the GLP1 secretion stimulation in [10] was 23.7% (active). The inhibition of viability in assay [11] is 6.2% (inactive). Besides, the viability decrease (inhibition) is 12.1% (inactive) in assay [12] and 3.7% (inactive) in assay [13]. Besides, the red/green cell ratio (normalised) in [18] was 1.39 (inactive). In addition, the normalised cell number in [18] (setting [22]) was 0.94; in assay [18] (setting [23]) it was 1.31. Besides, the z-score in assay [16] (setting [20]) is 0.0203 (inactive) and 0.894 (inactive); in [16] (setting [21]), 0.169 and 0.769. Moreover, in assay [19], the remaining NAD was 10 nM (inactive). In [17], the luciferase signal was 44 AU (inactive). The log fold change Tl+ flux in the assay on F380Y is -0.0285 (inactive).

For `COc1cc(NC(C)CCCN)c2ncccc2c1` (stereo not drawn), the fluorescence ratio is 0.96 (inactive) in assay [2] and 0.86 (inactive) in [5]. Besides, the inhibition in assay [3] was -5% (inactive); in assay [4], 0.29% (inactive); in [14] it was -0.957% (inactive). Besides, the nuclear beta-catenin stimulation in assay [6] (at 10 µM) is 1.4% (inactive); in assay [6] (stimulation, at 2 µM) it was 1.8%. The insulin secretion stimulation in [7] was 0.4% (inactive). Besides, the viability decrease in [8] is 102% (active). In assay [9], the tube area decrease was 11.2% (inactive). Moreover, the GLP1 secretion stimulation in [10] is 2.7% (inactive). In addition, the inhibition of viability in assay [11] is 97.2% (active). For the same compound, the values for the viability decrease (inhibition) in assay [12] and in [13] were 71.5% (active) and 47.3% (inactive), respectively. Also, the red/green cell ratio (normalised) in [18] was 1.43 (inactive). Further, the normalised cell number in [18] (setting [22]) stood at 0.94; in assay [18] (setting [23]), 1.34. Moreover, the z-score is -0.353 (inactive) and -0.329 (inactive) and 0.456 (inactive) in assay [16] (setting [20]); -0.221 and -0.189 and 1.47 in assay [16] (setting [21]). For the same compound, the remaining NAD in [19] was 10 nM (inactive). In addition, in assay [17], the luciferase signal is 32 AU (inactive). In addition, the log fold change Tl+ flux in the assay on F380Y is -0.0858 (inactive).
